Only some compounds are listed: those with a hit (about 5.4% of all), similar ones and a draw of the others.
FMDV inh = foot and mouth disease virus antiviral activity; Potency, µM (top dose mostly 57.9 µM), for the others: top-dose activity change, negative = inhibition, actives largely listed as inhibitors; FMDV antiviral cell-based qHTS; actives 1.2% (n = 410,000); AID 1159524; calls by dose curve; tested in HEK293T cells; also: read-out not given here; nearly all actives have a fitted effect of over 45% in size
Sm TGR inh = S. mansoni TGR enzyme inhibition; Q962Y6; Potency, µM (top dose mostly 114 µM), inactives show top-dose activity change, negative = inhibition, actives largely listed as inhibitors; purified TGR, DTNB reduction, TNB absorbance 405 nm; actives 3% (n = 360,000); AID 485364; active = well fitted inhibition curve with a large enough effect; inconclusive = small, poorly fitted or top-dose-only effect; inactive = no such curve, though single readings can be large or run the other way; also: nearly all actives have a fitted effect of over 60% in size
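TGR 20 nM + NADPH 100 uM (dispensed conc.), cpd preinc 15 min RT; start with NADPH (500 uM addition) then DTNB (15 mM addition). Kinetic TNB absorbance, 405 nm filter. Four-parameter Hill fit across titration.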
Lassa entry inh = Lassa virus entry inhibition; Lassa virus pseudotype entry inhibition, cell reporter; Potency, µM (series often up to 37.9 µM), for inactives: top-dose activity change, negative = inhibition, most hits filed as inhibitors; actives 1.2% (n = 300,000); calls by dose curve; tested in HEK293 cells; also: nearly all actives have a fitted effect of over 50% in size
MARV entry inh = Marburg virus entry inhibition. Marburg virus pseudotyped entry inhibition, cell reporter. Potency, µM (titrated, usually from 37.8 µM), for inactives: at the top dose activity change, negative = inhibition, most hits filed as inhibitors. actives 1.8% (n = 300,000). AID 540276; calls by dose curve; tested in HEK293 cells
VACV Venus inh = vaccinia inhibition (Venus reporter). Vaccinia virus Venus reporter expression, fluorescence. Potency, µM (doses to about 36.5 µM), inactives show at the top dose activity change, negative = inhibition, usual class: inhibitors. actives 0.46% (n = 330,000). AID 720580; calls by dose curve; tested in A549 cells; also: nearly all actives have a fitted effect of over 30% in size
VACV mCherry inh = vaccinia inhibition (mCherry reporter). Vaccinia virus mCherry reporter infection, fluorescence. Potency, µM (doses to about 36.5 µM), for the others: at the top dose activity change, negative = inhibition, usual class: inhibitors. actives 0.63% (n = 310,000). AID 720579; calls by dose curve; tested in A549 cells; also: nearly all actives have a fitted effect of over 35% in size
Numbers without * were called inactive; i = inactive; ? = inconclusive; nt = no result given; ! = not active in a repeat; [ ] = dose if it differs, or a comment. % is scaled to controls: 0 for no effect and ±100 for the full control effect; potency is read from the fitted curve at half-maximal effect.

SMILES | FMDV inh | Sm TGR inh | Lassa entry inh | MARV entry inh | VACV Venus inh | VACV mCherry inh
O=c1c2ccccc2nc2n1CCS2(=O)=O | 32µM* | 22µM* | ? | 23%[46.1 µM] | -6% | i
O=C1C(Cl)=C(NCC2CCCO2)C(=O)N1c1ccccc1 (stereo not drawn) | 6% | 50µM* | -16% | -8% | nt | nt
CCOC(=O)c1cc(C)n(CC2CCC(C(=O)Nc3ccc(C)cc3)CC2)c1C (stereo not drawn) | -29% | 6% | 8%[46.1 µM] | nt | -30% | -27%
COc1cc2nc(N3CCCC(O)C3)c(CNCc3ccccc3F)cc2c(OC)c1OC (stereo not drawn) | -9% | nt | nt | nt | 7% | -12%
COc1cc2c(c(OC)c1OC)-c1ccc(OC)c(=O)cc1[C@@H](N(C)CC#CCO)CC2 | -3% | ? | ? | ? | ? | -16%
CCCCn1c(N)c(N(CC(C)C)C(=O)c2cc(-c3ccco3)nc3ccccc23)c(=O)[nH]c1=O | 5% | 22µM* | 1% | 16% | -8% | -20%
CCOc1cc(/C=C2\CN(CC)C/C(=C\c3ccc(O)c(OCC)c3)C2=O)ccc1O | 10µM* | 40µM* | 5µM* | 4.5µM* | -24% | ?
Cc1cccc(C)c1NCc1nnc(SCC(=O)Nc2nc(-c3ccccc3)cs2)n1-c1ccccc1 | -14% | 6% | -2% | 1% | -6% | -13%
COc1cccc(C2CC(=O)N3CN(c4cccc(Cl)c4C)CSC3=C2C#N)c1OC (stereo not drawn) | -5% | 0% | nt | nt | 1% | 42%
COc1ccc2[nH]c(=O)c(CNc3ccc(C)cc3C)cc2c1 | -10% | 13µM* | ? | -12% | -12% | -1%
O=C1c2ccccc2-c2n[nH]c3cccc1c23 | 8% | nt | 15% | ? | -16% | 11µM*!
COc1cc(Cl)c(CN2CCCC(CO)(Cc3ccccc3F)C2)cc1OC (stereo not drawn) | -19% | -2% | ? | 2.8µM* | -29% | -27%
CCOC(=O)C1=C(O)c2ccccc2C(=O)/C1=C\c1ccc(CC)cc1 | ? | 4.5µM* | ? | 2.1µM* | nt | nt
O=C(OCc1cn([C@H]2CN(CC3CCCCC3)[C@@H](c3ccc(Cl)cc3)C[C@H]2O)nn1)c1ccccc1 | nt | nt | nt | 14µM* | nt | nt
CCCCOc1cc(C(=O)NCCN(CC)CC)c2ccccc2n1 | 0% | 12% | 13µM* | 10µM* | -9% | 0%
CCOC(=O)c1c(S(=O)(=O)N2CCCC(C(=O)N3CCN(c4cccc(C)c4C)CC3)C2)c(C)n(C)c1C (stereo not drawn) | -9% | 5% | ? | nt | -10% | -20%
C/C(=N\Nc1nc(C)cc(-c2ccccc2)n1)c1ccc(F)cc1 | -1% | 27% | nt | nt | nt | nt
Cc1ccc(CN(C(=O)COc2ccccc2[N+](=O)[O-])c2ccccn2)o1 | 22% | -18% | -18%[46.1 µM] | ? | ? | i
Cc1c(Cl)cccc1N1C(N)=C(C#N)C(c2cc(CN3CCOCC3)cs2)C2=C1CCCC2=O (stereo not drawn) | 3% | 0% | -1%[46.1 µM] | -2%[46.1 µM] | -2% | -10%
Cc1cc2c(c(-c3cnccn3)c1)OC(CNC(=O)c1cc(Cl)ccc1F)C2 (stereo not drawn) | -8% | nt | nt | nt | -14% | -14%
Cc1c(NC(=O)Cc2ccc(Cl)cc2)cccc1-c1nc2cccnc2s1 | 0% | 2% | 13%[46.1 µM] | nt | -15% | -16%
O=C(CC1CCCCC1)c1c(O)c2ccccc2oc1=O | 8% | 50µM* | 0% | 6% | nt | nt
COc1ccc(NC(=O)c2cc(-c3ccc(F)cc3OC)n[nH]2)c(OC)c1 | -23% | nt | nt | nt | -27% | ?
COc1cccc(CNS(=O)(=O)c2ccc3c(c2)C(C(C)C)C(=O)N3)c1 (stereo not drawn) | -21% | -14% | 13%[46.1 µM] | nt | 5% | -10%
O=C(O)Cc1sc(Nc2ccccc2)nc1-c1ccc(Cl)cc1 | 63% | 45µM* | 24% | 18%[46.1 µM] | -3% | -5%
CC1(C)Cc2c(c(-c3ccco3)nc3sc4c(NCCN5CCOCC5)ncnc4c23)CO1 | ? | 40µM* | 1% | ? | -21% | -6%

Screening results (PubChem BioAssay)
